# Measurements taken from publication PMC5540273 (PLoS ONE, 2017).
# Test system: T1, AMPK-alpha2
# T1 construct: gene PRKAA2
# Conditions: concentration: 1 μM, replicates: in singlicate; n = 1
# 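Note: KINOMEscan kinase panel screen.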
row,Compound,%Inh
1,Cc1c2ccc(N(C)c3ccnc(Nc4cccc(S(N)(=O)=O)c4)n3)cc2nn1Cc1ccccc1.Cl.Cl [GW787226],0%
2,Fc1ccc(-c2ncn(CCCN3CCOCC3)c2-c2cccnc2)cc1 [SB-211743],12%
3,COc1ccc(Nc2ncc(C#N)c(Nc3ccccc3C(N)=O)n2)cc1N1CCN(C)CC1.Cl [GSK1558669],99.8%
4,O=c1cc(N2CCOCC2)nc2n(Cc3cccc4ccccc34)ccn12 [GSK2333389],0%
5,CCc1nc(-c2cccc(C)c2)c(-c2ccnc(NCc3ccccc3)c2)s1,5%
6,O=C(NCCNc1ccnc(Nc2ccc(F)cc2)n1)c1cc2ccccc2s1 [GSK1379874],0%
7,O=C(NCCNc1ccnc(Nc2ccc(F)cc2)n1)Nc1ccccc1F [GSK1379880],0%
8,CN(C(=O)c1ccc(-c2cc(-c3c[nH]nc3-c3ccccn3)ccn2)cc1)C1CCOCC1 [GW810083],0%
9,O=C(Nc1n[nH]c2cc(-c3cccc(F)c3)ccc12)C1CC1 [SB-735464],69%
10,Cc1nnc(-c2ccc(C)c(-c3ccc(C(=O)Nc4ccc(NS(C)(=O)=O)cc4)cc3)c2)o1 [GW702865],1%
11,COc1ccc(S(=O)(=O)NC2CCN(c3cc(C)nc(Nc4cccc(C#N)c4)n3)CC2)cc1.O=C(O)C(F)(F)F [GSK1653539],0%
12,O=C(NOCC1CC1)c1ccc(F)c(F)c1Nc1ccc(I)cc1Cl,0%
13,COc1cc2c(cc1OC[C@@H](O)CO)ncc1c3ccc(C#N)cc3[nH]c21,0%
14,NS(=O)(=O)CCc1cccc(Nc2nccc(-c3c(-c4cccc(NC(=O)c5c(F)cccc5F)c4)nn4ccccc34)n2)c1 [GSK336735],33%
15,COc1ccc(CNC(=O)NC2CCN(c3ccnc(Nc4ccc(OC)cc4)n3)C2)cc1 (stereo not drawn) [GSK1379727],0%
16,c1ccc(-c2cc(-c3c[nH]nc3-c3ccccn3)ccn2)cc1 [GW576604],0%
17,Cn1cc(-c2ccc3c(c2)CCN3C(=O)Cc2ccccc2Cl)c2c(N)ncnc21 [GSK2608885],30%

row,Compound,%Inh
1,Cc1nnc(-c2ccc3ncc(-c4ccc(S(C)=O)cc4)n3c2)o1 (stereo not drawn),0%
2,Cc1ccc(NC(=O)c2ccnc(N3CCN(C)CC3)c2)cc1-c1ccc(C(=O)NCC2CC2)cc1 [GW775604],0%
3,CN(C1=C(c2ccccc2)C(=O)NC1=O)c1ccccc1 [SB-334860],23%
4,Cc1ccc(C(=O)NCC(N)=O)cc1-n1c(C)cc(OCc2ccc(F)cc2F)c(Br)c1=O,11%
5,NCC(NC(=O)c1cc(-c2cn[nH]c2)c(-c2ccnc3[nH]ccc23)s1)c1ccccc1.O=C(O)C(F)(F)F.O=C(O)C(F)(F)F (stereo not drawn) [GSK1325775],24%
6,CNc1ncnc2[nH]ncc12 [SKF-18355],0%
7,CCCCCc1nc2c(N)ncnc2n1CCCCC [SKF-97255],11%
8,C[C@@H](Oc1cc(-n2cnc3ccc(NC(=O)NC(C)(C)C)cc32)sc1C(N)=O)c1ccccc1Cl [GSK346294],12%
9,Cl.Oc1cccc(Nc2ccnc3cc(-c4ccncc4)ccc23)c1 [GW494601],0%
10,O=C1NC(=O)C(N2CCc3ccccc32)=C1c1cccc(Cl)c1 [SB-408010],22%
11,Cc1cn2c(=O)cc(N3CCOCC3)nc2n1Cc1cccc(Cl)c1Cl [GSK2334006],0%
12,N#Cc1c(N2CCOCC2)sc(-c2ccn[nH]2)c1-c1ccc(Cl)cc1,0%
13,CC(=O)Nc1ccc(COc2ccc(Nc3ccnc4cc(-c5ccccn5)ccc34)cc2)cc1.Cl [GW440148],11%
14,O=c1cc(N2CCOCC2)nc2n(Cc3cccc(C(F)(F)F)c3)ccn12 [GSK2297543],0%
15,Fc1ccc(-c2nn3c(OCC(F)(F)F)cccc3c2-c2ccncc2)cc1 [GW514784],0%
16,Cc1cccc(-c2nc(Nc3ccc4ncsc4c3)c3ccccc3n2)n1 [GW867588],0%
